According to PubChem BioAssay (NCATS):
Results filed as inconclusive are left out. Unmarked numbers belong to inactive results. The source made the active and inactive calls. The call rests on the fitted dose curve; in most records, active means well fitted inhibition curve with a large enough effect; inconclusive means small, poorly fitted or top-dose-only effect; inactive means flat fitted curve, though single readings scatter.

system: Zika virus NS2B-NS3 protease; assay: Primary screen GU AMC qHTS for Zika virus inhibitors (AID 1347154); conditions: Zika NS2B-NS3 unlinked protease, AMC fluorogenic substrate; series mostly up to 54.1 µM; activity change, negative = inhibition: at the top concentration;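 further: 0% = no-inhibitor control and -100% = no-enzyme control; nearly all actives have a fitted effect of over 70% in size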
Procedure, shortened: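 Unlinked Zika NS2B hydrophilic domain/NS3 protease domain noncovalent complex (25 nM final) in 10 mM Tris-HCl pH 8.0, 0.01% Tween 20, with AMC peptide substrate. Fluorescence (ex 340, em 450 nm) change over 15 min, room temperature; percent inhibition fitted to 4-parameter Hill equation.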

| Structure (SMILES) | activity change, negative = inhibition [%] | Potency |
| --- | --- | --- |
| CC(=O)[C@H]1CC[C@H]2[C@@H]3C[C@H](C)C4=CC(=O)CC[C@]4(C)[C@H]3[C@@H](O)C[C@]12C | -4.23 |  |
| NCCC(O)(P(=O)(O)O)P(=O)(O)O | -2.06 |  |
| Nc1ccc(C(=O)Nc2ccccc2N)cc1 | -5.85 |  |
| CC(=O)CC(c1ccc([N+](=O)[O-])cc1)c1c(O)c2ccccc2oc1=O (configuration not stated) | 2.35 |  |
| CC(=O)Nc1c(I)cc(I)c(C(=O)O)c1I | -2.94 |  |
| CC1(C)O[C@@H]2[C@@H](CO[C@@]3(COS(N)(=O)=O)OC(C)(C)O[C@@H]23)O1 | -3.95 |  |
| O=C(CCN1CCC(c2ccccc2)C1)c1ccc2c(c1)OCCO2 (configuration not stated) | 1.26 |  |
| C[C@]12CCC(=O)C=C1[C@@H]1C[C@@H]1[C@H]1[C@@H]3[C@@H]4C[C@@H]4[C@@]4(CCC(=O)O4)[C@@]3(C)CC[C@@H]12 | 2.98 |  |
| C/C=C/c1ccc(OC)cc1 | -6.87 |  |
| NC(=O)c1cc[n+](CC2=C(C(=O)[O-])N3C(=O)[C@@H](NC(=O)Cc4cccs4)[C@H]3SC2)cc1 | -6.28 |  |
| COc1cc(-c2ccc(=O)[nH]n2)ccc1OC(F)F |  | inactive |
| COc1cc2c(cc1OC)C(=O)C(CC1CCN(Cc3ccccc3)CC1)C2 (configuration not stated) | -14 |  |
| CC/C(=C(/CC)c1ccc(O)cc1)c1ccc(O)cc1 | -11.2 |  |
| CN1CCCC(CC2c3ccccc3Sc3ccccc32)C1 (configuration not stated) | -2.61 |  |
| O=C(OCC(O)CO)c1ccccc1Nc1ccnc2cc(Cl)ccc12 (configuration not stated) | -3.56 |  |
| CC[N+](CC)(CCNC(=O)C(=O)NCC[N+](CC)(CC)Cc1ccccc1Cl)Cc1ccccc1Cl |  | inactive |
| C[C@]12CC[C@@H]3c4ccc(O)cc4CC[C@H]3[C@@H]1C[C@@H](O)[C@@H]2O | -5.08 |  |
